Compounds without any hit were thinned out: in the full panel of roughly 83,000, 20% have a hit.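 Note: values are percent growth. 100 is the growth of untreated cells, values between 100 and 0 indicate rising inhibition; between -100 and 0 indicates cell death.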 The source made the active and inactive calls. Rule for the calls: active = growth percent below 10; inactive = the rest.
Assays:
Assay in all cases: NCI-60 one-dose screen, 48 h (100 = growth as untreated, 0 = no growth, -100 = all killed)
Settings in all cases: 10 µM unless noted
[1] = tested on: HCT-15 colon
[2] = tested on: HT29 colon
[3] = tested on: SNB-75 CNS
[4] = tested on: SNB-19 CNS
[5] = tested on: U251 CNS
[6] = tested on: PC-3 prostate
[7] = tested on: SK-MEL-5 melanoma
[8] = tested on: UACC-62 melanoma
[9] = tested on: LOX IMVI melanoma
[10] = tested on: SK-MEL-28 melanoma
[11] = tested on: SK-MEL-2 melanoma
[12] = tested on: EKVX NSCLC
[13] = tested on: SN12C renal
[14] = tested on: UO-31 renal
[15] = tested on: TK-10 renal
[16] = tested on: ACHN renal
[17] = tested on: CAKI-1 renal
[18] = tested on: A498 renal
[19] = tested on: CCRF-CEM leukemia
[20] = tested on: MOLT-4 leukemia

Measured: growth

O=C1N[C@@H]2NC(=[N+]3CCOCC3)N[C@@H]2N1
inactive: [1] 104% | [2] 110% | [3] 94.5% | [4] 96% | [5] 97.2% | [6] 106% | [7] 101% | [8] 90.1% | [9] 98.3% | [10] 101% | [11] 118% | [12] 102% | [13] 97.8% | [14] 87.3% | [15] 103% | [16] 104% | [17] 91.5% | [18] 98.3% | [19] 108% | [20] 103%

Oc1ccc(CN2CCC(N3CCCCC3)CC2)c2cccnc12
inactive: [1] 18% | [2] 105% | [3] 25.4% | [4] 23.7% | [5] 17.6% | [6] 17.9% | [8] 14.9% | [9] 17.8% | [10] 33.4% | [12] 45.6% | [13] 22.2% | [17] 44% | [18] 71.3% | [19] 35.8% | [20] 41.2%
active: [7] -29.4% | [11] 2.95% | [14] 5.93% | [15] -58.5% | [16] 8.86%

O=C(NNc1nccc(Nc2ccc(S(=O)(=O)Nc3ccncc3)cc2)n1)c1ccccc1
inactive: [1] 107% | [2] 94.4% | [3] 99% | [4] 109% | [5] 99.6% | [6] 100% | [7] 102% | [8] 101% | [10] 106% | [11] 106% | [12] 104% | [13] 107% | [14] 93.9% | [15] 95.3% | [16] 104% | [17] 92.8% | [18] 103% | [20] 96.7%
active: [9] -40.5%

COc1ccc(NC(=O)c2sc3nc(C)c(C(=O)/C=C/c4cccc(OC)c4)cc3c2N)cc1
active: [1] -12.8% | [2] 1.21% | [4] 8.88% | [5] 1.61% | [9] -73.1%
inactive: [3] 11.2% | [6] 55.2% | [7] 71.3% | [8] 56.6% | [10] 80.7% | [11] 42.9% | [12] 93.5% | [13] 19.7% | [14] 27.1% | [15] 82.2% | [16] 52.3% | [17] 32.9% | [18] 14.3% | [20] 33.1%

O=CC1(C2(C=O)c3ccccc3-c3ccccc32)c2ccccc2-c2ccccc21
active: [1] -36.4% | [2] -53.9% | [3] -79.2% | [4] -83% | [5] -63% | [6] -64.5% | [7] -83.7% | [8] -61.5% | [9] -61% | [10] -38.2% | [11] -44.4% | [12] -78.4% | [13] -29.1% | [14] -89.3% | [15] -79.9% | [16] -79% | [17] -78.2% | [18] -84.1% | [19] -5.1% | [20] -47.4%

O=C(N/N=C/c1ccc(F)cc1)c1ccc(C(F)(F)F)nc1Nc1cccc(C(F)(F)F)c1
active: [1] 0.43% | [2] 1.2% | [3] 0.243% | [5] -41% | [6] -1.21% | [7] -30.6% | [8] -6.64% | [9] -23.7% | [11] -29.1% | [12] 4.22% | [13] -12.1% | [14] -18.4% | [15] 3.93% | [16] -3.72% | [17] -7.66% | [18] -1.26% | [20] -20.3%
inactive: [4] 18.4% | [10] 12.7%

COc1cc2c(c(OC)c1OC)CCC(c1cccc(C(=O)Nc3cccc(Br)c3)c1)O2 (configuration not stated)
inactive: [1] 67% | [2] 58.1% | [3] 69% | [4] 81.6% | [5] 71.5% | [6] 49.1% | [7] 55.6% | [8] 52.8% | [9] 74% | [10] 87.9% | [11] 76.8% | [12] 50.4% | [13] 55.9% | [14] 54.7% | [15] 78.7% | [16] 84.3% | [17] 57.8% | [18] 28.8% | [19] 69% | [20] 49.4%

CCc1ccc(C(=O)/C=C/C23c4ccccc4C(c4ccccc42)C2C(=O)NC(=O)C23)cc1 (configuration not stated)
active: [1] -10.3% | [2] 1.59% | [5] -25% | [8] -6.86% | [9] -68.7% | [10] -23.7% | [11] 3.45% | [13] -7.89% | [16] 0.0344% | [18] 5.29% | [19] 0.462% | [20] 2.03%
inactive: [3] 26.3% | [4] 12% | [6] 13.3% | [7] 10% | [12] 23.2% | [14] 22.1% | [15] 18% | [17] 27.5%

Source: PubChem BioAssay (NCI)
